Lassa entry inh – blocks Lassa virus binding to or entry into cells | Lassa virus pseudotype entry inhibition, cell reporter | Potency, µM (top dose mostly 37.9 µM), usual class: inhibitors | 300,000 compounds, 1.2% hits | AID 540256; calls by dose curve; tested in HEK293 cells; further: nearly all actives have a fitted effect of over 50% in size
MARV entry inh – inhibitors of Marburg virus binding or cell entry | Marburg virus pseudotyped entry inhibition, cell reporter | Potency, µM (titrated, usually from 37.8 µM), most hits filed as inhibitors | 300,000 compounds, 1.8% hits | AID 540276; calls by dose curve; tested in HEK293 cells
Pf growth 48h – P. falciparum growth inhibition at 48 hours (one generation) | 310,000 compounds, 5.9% hits | P. falciparum luciferase growth in erythrocytes, 48 h | Potency, µM (titrated, usually from 28.7 µM), hits mostly inhibitors
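Luciferase-expressing parasites in RBCs, 2% Hct / 0.1% parasitemia final; RPMI 1640 + 0.5% Albumax; 37 C, 5% CO2, one generation; luminescence read-out, lower signal = inhibition.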
HCMV inh – inhibitors of human cytomegalovirus; HFF cells, HCMV-luciferase reporter, 72 h; stronger effect = lower value; activity change, negative = inhibition, % at 57.5 µM; 410,000 compounds, 4.5% hits; in the data active means activity change below about -60%; inconclusive means no clear call, values can overlap the other calls; inactive means above about -39%
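Human foreskin fibroblasts infected with luciferase-reporter HCMV at MOI 1 PFU/cell, compounds at two doses. Luciferase measured 72 h post infection; normalized to buffer-only basal and Salinomycin (10uM) controls.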
Pf growth 96h – inhibits malaria parasite growth, 96 h. AID 504834. Potency, µM (highest dose often 28.7 µM), hits mostly inhibitors. P. falciparum luciferase reporter growth, 96 h. 320,000 compounds, 6.9% hits
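P. falciparum expressing integrated firefly luciferase grown in erythrocytes (2% hematocrit, 0.05% parasitemia final) with compounds for 96 hours at 37 C, 5% CO2. Growth inhibition read as loss of luminescence after adding luciferase detection reagent.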
HCV inhibitor – blocks hepatitis C virus. Huh7.5.1 HCVcc-Cre infection, luciferase reporter, 44 h. Potency, µM (highest dose often 41.8 µM), usual class: inhibitors. 340,000 compounds, 3.4% hits
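After 44 h co-culture of compound, cells and HCVcc-Cre (~0.5 moi), substrate is added for 15 min at room temperature and luciferase measured over 15 sec. Cells were seeded at 1,000/well and pre-cultured 4 h.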
Each line names hits and unclear results; the compound was inactive in the other large screens. This is a sample that favours compounds with a hit; in the whole collection about 14% have one here. Unless noted, the call rests on the fitted dose curve; in most records, active means well fitted inhibition curve with a large enough effect; inconclusive means small, poorly fitted or top-dose-only effect, or another doubt; inactive means no such curve, though single readings can be large or run the other way.

CCOc1ccccc1CNC(=O)CN1C(=O)CCn2nc(-c3cn(C)c4ccccc34)cc21	Lassa entry inh inconclusive (no result: MARV entry inh, Pf growth 48h, Pf growth 96h, HCV inhibitor)
COc1ccc(NC(=O)Nc2nnc(-c3ccncc3)s2)cc1	MARV entry inh inconclusive, HCMV inh inconclusive
COc1cc(CNC(=O)C2CCCC2)cc(OC)c1OC	none
C=CCNc1cccc2c1S(=O)(=O)N[C@H](C)CO2	none (no result: Lassa entry inh, MARV entry inh, Pf growth 48h, Pf growth 96h, HCV inhibitor)
CC(C)(C)OC(=O)N1CCC(NC(=O)c2nc[nH]c2C(=O)N2CCN(C(=O)OC(C)(C)C)CC2)CC1	Pf growth 48h 10.4µM, Pf growth 96h inconclusive (no result: Lassa entry inh, MARV entry inh)
COc1cc(-c2noc(C)c2-c2ccc3[nH]ccc3c2)cc(OC)c1OC	Pf growth 48h inconclusive, Pf growth 96h 10µM, HCV inhibitor inconclusive (no result: Lassa entry inh, MARV entry inh, HCMV inh)
Cc1cc(N2CCCCC2)n2ncc(-c3ccccc3)c2n1	Lassa entry inh 4.5µM, MARV entry inh inconclusive, HCV inhibitor 10µM
Cc1ccc(-n2c(/C=C/c3cc(Br)cs3)nc3ccccc3c2=O)cc1C	none (no result: MARV entry inh, Pf growth 48h, Pf growth 96h, HCV inhibitor)
O=C1CN(C(=O)c2ccc(Cl)c(S(=O)(=O)N3CCc4ccccc43)c2)c2ccccc2N1	Lassa entry inh inconclusive, MARV entry inh 3.5µM, Pf growth 48h inconclusive, HCMV inh inconclusive, Pf growth 96h inconclusive
O=C(COC(=O)C1(c2ccc(Cl)cc2)CCCC1)NCc1ccco1	none
Clc1ccc(CNc2nc(CN3CCOCC3)nc3scc(-c4ccccc4)c23)cc1	Lassa entry inh inconclusive, MARV entry inh 20µM, Pf growth 48h inconclusive, Pf growth 96h 3.7µM, HCV inhibitor inconclusive
O=C1CN(C(=O)CN2CCN(S(=O)(=O)c3ccccc3F)CC2)c2ccccc2N1	none (no result: Lassa entry inh, MARV entry inh, Pf growth 48h, Pf growth 96h, HCV inhibitor)
O=C(O)c1cccc(-n2c(/C=C/c3ccccc3)nc3ccccc3c2=O)c1	Lassa entry inh inconclusive
COc1cc(NS(=O)(=O)c2ccc(C)cc2)c2ncccc2c1	Lassa entry inh inconclusive, MARV entry inh inconclusive, Pf growth 48h 2.3µM, HCV inhibitor inconclusive (no result: HCMV inh)
Cc1cc(N2CCC(C)CC2)n2ncc(-c3ccccc3)c2n1	Lassa entry inh inconclusive, MARV entry inh inconclusive, HCMV inh -64, HCV inhibitor inconclusive
COc1ccc(OCC(=O)NC(=S)Nc2ccc(S(=O)(=O)Nc3cc(C)on3)cc2)cc1	MARV entry inh inconclusive
O=C(CSc1nc2ccccc2nc1Cc1ccc(Cl)cc1)N1CCc2ccccc21	none (no result: MARV entry inh, Pf growth 48h, Pf growth 96h, HCV inhibitor)
c1ccc(-c2csc3ncnc(NCCN4CCOCC4)c23)cc1	Pf growth 48h inconclusive, HCMV inh -77, Pf growth 96h inconclusive, HCV inhibitor 11µM
CCCCCCN1C[C@H](O)[C@@H](n2cc(-c3ccc(F)cc3)nn2)C[C@H]1c1ccc(C)cc1	Lassa entry inh 25µM (no result: MARV entry inh, Pf growth 48h, HCMV inh, Pf growth 96h, HCV inhibitor)
C=CCn1c(O)c(N=NC(=O)OCC)c2ccccc21	HCMV inh -64
CCCCC(=NCCc1c(C)[nH]c2ccccc12)C1=C(O)CC(c2ccccc2)CC1=O (stereo not drawn)	Lassa entry inh 8.9µM, MARV entry inh inconclusive, Pf growth 48h 9.3µM, Pf growth 96h inconclusive, HCV inhibitor inconclusive
CC1CCc2c(sc(NC(=O)Cn3nc(C(=O)O)c4ccccc4c3=O)c2C#N)C1 (stereo not drawn)	none (no result: Lassa entry inh, MARV entry inh)
N#Cc1c(NC(=O)CSc2ncn[nH]2)sc2c1CCCC2	Lassa entry inh 2.3µM, MARV entry inh inconclusive, HCV inhibitor inconclusive (no result: Pf growth 48h, Pf growth 96h)
N#Cc1ccc(NC(=O)Nc2ccc(Cl)cc2)cc1	Lassa entry inh inconclusive, MARV entry inh inconclusive, Pf growth 48h inconclusive, HCMV inh -100.6, HCV inhibitor inconclusive
CCCCN=C1NN=C(c2cccc([N+](=O)[O-])c2)CS1	none
CCOC(=O)Cc1nc2ccccc2o1	Pf growth 96h 3.3µM (no result: Lassa entry inh, MARV entry inh, HCMV inh, HCV inhibitor)
Cn1c(C(=O)Nc2ccc(OC(F)(F)F)cc2)cc2c(=O)n3ccccc3nc21	none (no result: MARV entry inh, Pf growth 48h, Pf growth 96h, HCV inhibitor)
CC(Sc1nnc(C2CC2)n1C1CC1)C(=O)c1ccc(Br)cc1 (stereo not drawn)	HCMV inh -62, Pf growth 96h inconclusive
Cc1cnc(C(=O)Nc2ccccc2-n2cccc2)cn1	Pf growth 96h 12µM
Cc1ccc(-c2cnn3c(N4CCOCC4)cc(C)nc23)cc1	HCV inhibitor inconclusive (no result: Lassa entry inh, MARV entry inh)
Cc1ccccc1-n1c(/C=C/c2ccc(O)cc2)nc2ccccc2c1=O	Lassa entry inh inconclusive, HCMV inh -92 (no result: MARV entry inh, Pf growth 48h, Pf growth 96h, HCV inhibitor)
COc1ccc(S(=O)(=O)Nc2ccccn2)cc1	none

Screens as filed in PubChem BioAssay.
